These results are taken from PubChem BioAssay (NCATS).

Test [1] is described as follows: Viability qHTS for spleen associated tyrosine kinase inhibitor (SYKi) naive MV4-11 cells (AID 1963823). Further: nearly all actives have a fitted effect of over 40% in size. An outline of the steps:
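Cells: MV4-11, SYK inhibitor naive, 500 per well. Treatment: library compounds, 72 hr, 37 C, 5% CO2. Read-out: CellTiter-Glo luminescence after 10 min RT.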

Test [2] is described as follows: Viability qHTS for spleen associated tyrosine kinase inhibitor (SYKi) drug resistant MV4-11 cells (AID 1963824). Further: nearly all actives have a fitted effect of over 35% in size. An outline of the steps: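 SYK inhibitor-resistant MV4-11 AML cells, 500 per well, added to predispensed compounds and incubated 72 hr at 37 C, 5% CO2. Viability measured by CellTiter-Glo luminescence after 10 min at room temperature.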
Test [3] is described as follows: Quantitative highthroughput screen to assess conditional lethalithy of P12 Ichikawa cells grown in RPMI1640 with dialyzed fetal bovine serum (RPMI+ds) (AID 1963880). Further: nearly all actives have a fitted effect of over 35% in size.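 On Viability: 100% = DMSO wells and 0% = empty wells on each plate.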 The note with it: Potency: P12-Ichikawa viability. In outline:
(§1)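 Each medium arm—HPLM with 10% dialyzed FBS, or RPMI1640 with 5 mM glucose and 10% untreated or dialyzed FBS—was screened against an 11-point, 3-fold compound titration for 48 h at 37 °C, with CellTiter-Glo luminescence as endpoint.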

The nature of test [4]: Quantitative highthroughput screen to assess conditional lethalithy of SEM cells grown in RPMI1640 with unreated serum (RPMI+s) (AID 1963883). Further: nearly all actives have a fitted effect of over 35% in size. An outline of the steps:
as §1

A short description of test [5]: Quantitative highthroughput screen to assess conditional lethalithy of SEM cells grown in RPMI1640 with dialyzed fetal bovine serum (RPMI+ds) (AID 1963884). Further: nearly all actives have a fitted effect of over 35% in size. In outline: as §1
Test [6] is described as follows: Cellular viability qHTS for adrenocortical cancer (ACC) cell line SW-13 (AID 1963989). Further: nearly all actives have a fitted effect of over 65% in size.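 On activity (max response): cells grown in serum-free medium with ITS supplement; on the % scale 0 is the no-effect control and ±100 the full control effect.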 The note with it: SW-13 ACC cells viability, CellTiter-Glo, 48 h; activity (max response): stronger effect = lower value. In outline:
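48 h treatment, SW-13 in ITS/DMEM serum-free; doses up to 46 uM; readout CellTiter-Glo luminescence; curve fit four-parameter logistic.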
(In general: qHTS replaces the single test concentration by a dilution series.)

A short description of test [7]: Cellular viability qHTS for adrenocortical cancer (ACC) cell line NCI-H295R (AID 1963990). Further: nearly all actives have a fitted effect of over 60% in size. An outline of the steps:
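Compound titrations (up to 46 uM final) are applied to NCI-H295R cultures for 48 h at 37C. Viable cell number is estimated by CellTiter-Glo signal, normalised to DMSO and doxorubicin controls.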

A short description of test [8]: Quantitative highthroughput screen to assess conditional lethalithy of P12 Ichikawa cells grown in RPMI1640 with untreated serum (RPMI+s) (AID 1963881). Further: nearly all actives have a fitted effect of over 35% in size. The note with it: Potency: viability. In outline:
as §1

The nature of test [9]: Quantitative highthroughput screen to assess conditional lethalithy of SEM cells grown in Human Plasma-Like Medium with dialyzed fetal bovine serum (HPLM+ds) (AID 1963882). Further: nearly all actives have a fitted effect of over 35% in size. An outline of the steps:
as §1

A short description of test [10]: Quantitative highthroughput screen to assess conditional lethalithy of P12 Ichikawa cells grown in Human Plasma-Like Medium with dialyzed fetal bovine serum (HPLM+ds) (AID 1963879). Further: nearly all actives have a fitted effect of over 35% in size. On Viability: series mostly up to about 46 µM. The note with it: Potency: viability. In outline: as §1

Several values for one entry are separate records, joined by “and”; a condition that tells them apart may be missing. Equal values may be shown once. Records with an inconclusive call do not appear. Values without a mark were called inactive. Activity calls are given as the source filed them. The call rests on the fitted dose curve; in most records, active means well fitted curve in the direction sought with a large enough effect; inconclusive means small, poorly fitted or top-dose-only effect, or another doubt; inactive means no such curve, though single readings can be large; an effect the other way counts as inactive or inconclusive.
Potency means the concentration at half of the fitted maximal effect.

Turning to `CCCC1OC2C[C@@H]3[C@H]4CCC5=CC(=O)C=C[C@]5(C)[C@H]4C(O)C[C@]3(C)[C@]2(C(=O)CO)O1` (stereo not given in full), the Potency in test [1] was 16.6 µM (active); in test [2], 7.42 µM (active); in test [3] it was 0.0132 µM (active); in test [4], 0.187 µM (active); in test [5] it was 0.132 µM (active). For the same compound, in test [6], the activity (max response) was -12.3%. Also, the Potency result in [7] was “inactive”.

As to `CN1CCc2c(c3ccccc3n2Cc2ccc(C(=O)NO)cc2)C1`, the Potency is 26.3 µM (active) in test [1], 14.8 µM (active) in [2], 13.2 µM (active) in [8] and 11.8 µM (active) in test [9]. The Potency entry in test [3] is “inactive”.

Consider `Cn1c2ccccc2c2c3c(c4c5ccccc5n(CCC#N)c4c21)CNC3=O`, for which the Potency was 0.0651 µM (active) in test [1]; 0.259 µM (active) in test [2]; 0.372 µM (active) in test [9]; 0.526 µM (active) in test [4]; 0.418 µM (active) in [5]; 3.55 µM (active) in test [7].

In the case of `Nc1cccc(-c2cc3c(Oc4cccc(O)c4)ncnc3[nH]2)c1`, the Potency was 1.66 µM (active) in [1]; 2.91 µM (active) and 3.32 µM (active) in test [2]; 16.6 µM (active) in [10]; 16.6 µM (active) in [9]; 3.16 µM (active) in test [6]; 8.91 µM (active) in test [7].

Take `CC(C)(O)CC(=O)NCCn1ccc2ncnc(Nc3ccc(Oc4cccc(C(F)(F)F)c4)c(Cl)c3)c21`: the Potency was 14.6 µM (active) and 16.6 µM (active) in test [1]; 9.2 µM (active) and 6.61 µM (active) in [2]; 9.35 µM (active) in test [10]; 20.9 µM (active) in [4]; 14.1 µM (active) in test [6]; 8.91 µM (active) in test [7].

On to `COc1cc(C(=O)N2CCC(N3CCN(C)CC3)CC2)ccc1Nc1ncc2c(n1)N(C)c1ccccc1C(=O)N2C`, for which the Potency is 461 nM (active) and 1.32 µM (active) in [1]; 651 nM (active) and 1.18 µM (active) in test [2]; 3.72 µM (active) in [9]; 12.6 µM (active) in test [7].

On to `O=C(Nc1ccc(OC(F)(F)F)cc1)c1sccc1NCc1ccnc2ccccc12`, for which the Potency in [1] was 5.25 µM (active) and 5.17 µM (active); in test [2], 4.68 µM (active) and 5.8 µM (active); in test [3], 2.35 µM (active); in [8] it was 2.35 µM (active); in test [9], 2.96 µM (active); in [4], 2.96 µM (active). For the same compound, in test [5], the Potency is 7.43 µM (active). The activity (max response) in test [6] is -29.8%.

Consider `CC(C)C[C@H](NC(=O)c1cc2ccccc2s1)C(=O)N1CCN(C(=O)[C@H](CO)NS(=O)(=O)c2ccc(Cl)cc2Cl)CC1`, for which the figures for the Potency in [1], in [2] and in test [7] were 20.9 µM (active), 16.6 µM (active) and 25.1 µM (active), respectively. The Potency result in test [10] is “inactive”.

In the case of `Clc1cc(Cl)cc(CNc2ncncc2-c2ccc3c(c2)OCO3)c1`, the Potency is 20.6 µM (active) in test [1]; 9.34 µM (active) in test [2]; 26.4 µM (active) in test [4]; 10 µM (active) in test [6]; 3.55 µM (active) in [7].

For `CC[C@H](CC#N)OC(=O)N[C@@H](C)c1cccc(NC(=O)Nc2ccc(-c3cnco3)c(OC)c2)c1`, the Potency in [1] is 326 nM (active) and 263 nM (active); in [2], 231 nM (active) and 263 nM (active); in [4] it was 2.09 µM (active); in test [6], 28.2 µM (active).

On to `CCCS(=O)(=O)Nc1ccc(F)c(C(=O)c2c[nH]c3ncc(Cl)cc23)c1F`, for which the Potency in test [1] was 11.6 µM (active); in test [2] it was 11.8 µM (active); in test [9], 9.35 µM (active); in test [4], 11.8 µM (active); in test [5] it was 13.2 µM (active).

In the case of `NC(=O)Nc1sc(-c2ccc(F)cc2)cc1C(N)=O`, the Potency in [1] was 1.86 µM (active); in test [2], 3.32 µM (active); in [9], 16.6 µM (active); in test [4], 1.32 µM (active); in [5], 14.8 µM (active); in test [7] it was 25.1 µM (active). Also, in test [6], the activity (max response) is -22.4%.

For the compound `C[C@@H]1COCCN1c1cc(=O)n2c(n1)N(Cc1cncc(Cl)c1)[C@H](C(F)(F)F)CC2`, the Potency in [1] is 6.51 µM (active); in [2] it was 4.11 µM (active); in [3] it was 9.33 µM (active); in test [8], 9.33 µM (active). Also, the activity (max response) in test [6] is 2.98%. Besides, the Potency result in test [7] was “inactive”.

For `C[C@]1(CO)CN(c2cc(C(=O)Nc3ccc4c(c3)-c3c(c(C(N)=O)nn3-c3ccc(F)cc3)CC4)c(Cl)cn2)C[C@@]1(C)CO`, the Potency is 3.66 µM (active) in test [1]; 2.91 µM (active) in [2]; 16.6 µM (active) in [8]; 18.7 µM (active) in test [9]; 18.7 µM (active) in [5].

With `NCCCCNCCCN`, the Potency in test [1] is 5.9 µM (active); in test [2], 5.9 µM (active); in [3], 23.5 µM (active); in test [8], 18.7 µM (active); in test [9] it was 11.8 µM (active); in [4], 13.2 µM (active). Also, the Potency in test [5] is 11.8 µM (active). In addition, the activity (max response) in [6] was 4.66%. Moreover, the Potency entry in test [7] is “inactive”.

Regarding `CC1(C)CCC2=C(O1)c1ccccc1C(=O)C2=O`, the Potency in [1] was 8.33 µM (active); in test [2], 7.42 µM (active); in test [4] it was 26.4 µM (active); in test [5], 18.7 µM (active); in test [6], 15.8 µM (active); in test [7] it was 8.91 µM (active).

Regarding `CC(C)n1nc(-c2ccc3oc(N)nc3c2)c2c(N)ncnc21`, the Potency in test [1] was 36.6 nM (active) and 29.5 nM (active); in test [2], 73.1 nM (active) and 46.8 nM (active); in test [9], 0.0332 µM (active); in test [4] it was 0.0469 µM (active); in test [5] it was 0.469 µM (active); in [6], 0.1 µM (active). Besides, the Potency in [7] was 0.0708 µM (active).

On to `Nc1ncnc2c1nc(Cl)n2[C@@H]1O[C@H](CO)[C@@H](O)[C@@H]1O`, for which the Potency was 2.35 µM (active) in [1]; 2.95 µM (active) in test [2]; 11.8 µM (active) in test [9]; 14.8 µM (active) in test [4]; 8.33 µM (active) in [5].
